In all, about 48,000 compounds went through this assay and about 13,000 (27%) showed an effect of 50% or more. This is one part of the list.
System: Wolbachia pipientis
Assay: Anti-Wolbachia Cell-Based Screen
Type: functional
Parameters: scale not given: in the data most compounds retested in dose-response had high values
Details: 5 µM

SMILES | Percent Effect [%]
COc1cc(S(=O)(=O)Nc2cn[nH]c2)ccc1Br | 20.8
Cc1cnc(C(=O)N2CCNCC2C(=O)NCc2ccncc2)cn1 (stereo not drawn) | -22.4
CCN1CCC(Cn2ccc3ccc(C(=O)OC)cc3c2=O)C1 (stereo not drawn) | -7.454
CC(=O)N1N=C(c2cccs2)OC1C(=O)Nc1ccc(C(C)C)cc1 (stereo not drawn) | 90.69
CN(Cc1cnccn1)C(=O)Nc1cc(F)cc(N2CCCC2)c1 | 16.17
O=C(NCCn1ccnc1)C1COCC(=O)N1Cc1ccccc1 (stereo not drawn) | -11.36
O=C(C1CCCOC1)N1CCCc2ccccc21 (stereo not drawn) | -6.498
CCN(CCn1cccn1)C(=O)CN1C(=O)OC[C@@H]1C(C)C | -18.11
Cc1ccccc1CCCN(C)S(C)(=O)=O | 5.397
COCC(=O)N[C@H]1C[C@@H](Cc2cc(CN3CCCCC3)on2)C1(C)C | 11.93
NC(=O)NC(CC(=O)NCCc1ccc(F)cc1)c1ccccc1 (stereo not drawn) | 2.194
CNc1ccc(CC2CCCN(C(=O)c3scnc3C)C2)nn1 (stereo not drawn) | 109.5
CCc1oc(C(=O)N(C)Cc2nonc2C)cc1CN(CC)CC | 117.2
CN(C)C(=O)COCC1CN(Cc2ccoc2)Cc2ncn(C)c21.O=C(O)C(F)(F)F.O=C(O)C(F)(F)F (stereo not drawn) | 111.6
CC(C)c1nccn1C1CCCN(C(=O)c2cnn(C)c2C2CC2)C1 (stereo not drawn) | -1.568
O=C(c1ccccc1Cl)N1CC[C@H](O)[C@@H](N2CCOCC2)CC1 | 95.8
CCc1nc(C2CCCN2C(=O)c2nc(C)n3ccccc23)no1 (stereo not drawn) | -3.852
CN(C)C(=O)C1CN(Cc2ccsc2)CCN(S(C)(=O)=O)C1 (stereo not drawn) | 92.25
CN(C)S(=O)(=O)c1cccc(CNc2cc(CO)ccc2Cl)c1 | -35.79
CC[C@@]1(O)CCN(C(=O)c2ccc(SC)cc2)C[C@H]1O | -2.102
CSCC(=O)N1CCC(c2nccn2Cc2cscn2)CC1 | -14.72
COCCN1CCC(NCc2c(C)nn(C)c2N(C)C)CC1 | -18.36

SMILES | Percent Effect [%]
COCCOCCNC(=O)C(C)Oc1ccccc1C(F)(F)F (stereo not drawn) | 0.2325
CCc1nc(NC(=O)Cc2csc(-c3nnc[nH]3)n2)sc1C | 3.287
Cc1nc(C)n(CC2CCCN(Cc3cccc(F)c3F)C2)n1 (stereo not drawn) | 100.4
COc1nc2c(cc1C(=O)N1C[C@H](N)C[C@H]1C(=O)NC(C)C)CCC2 | -26.43
Cc1cc(C)n(CC2CCCCN2C(=O)c2ccc(C(N)=O)cc2)n1 (stereo not drawn) | 111.1
CCN(C(=O)CNc1cc(C)c(F)cc1C(N)=O)C1CC1 | -0.2217
CC(C(=O)NCc1ccnc(N2CCCC2)c1)n1cncn1 (stereo not drawn) | -10.11
O=C1CC(c2cccnc2)c2c(c(C(=O)O)cn2-c2ccccc2)N1 (stereo not drawn) | 6.777
O=C(NC1(C(=O)O)CCCCC1)C1Cc2ccccc2O1 (stereo not drawn) | 26.74
Cc1cc(C)n(CC2CCCN2C(=O)c2cnccn2)n1 (stereo not drawn) | 101.9
Cc1nnsc1CN1C[C@@H]2CC[C@H](C1)N(Cc1ccccc1)C2 | -5.089
Cc1ccc(CNC(=O)NC2CCN(CC(F)F)CC2)cc1 | -0.1084
COc1cc(C)ccc1OCc1nc(C(=O)N2CCCNC(=O)C2)co1 | 5.427
CN(Cc1ccc([S+](C)[O-])cc1)c1cncc(Br)c1 (stereo not drawn) | 105.7
Cc1nc(C(=O)N2CCC(Cc3cnc4[nH]ccc4c3)C2)co1 (stereo not drawn) | -2.794
COCc1nc2cc(NCc3ccc(CO)o3)ccc2o1 | -0.637
Cc1ccccc1CCNC(=O)N1CCCC(c2nncn2C)C1 (stereo not drawn) | 7.468
CCc1nc2n(n1)CC(NCc1cn(C)nc1-c1cccnc1)CC2 (stereo not drawn) | -2.892
CC(O)CN1CCN(Cc2coc(-c3ccc(Cl)cc3)n2)CC1 (stereo not drawn) | 105.9
N#Cc1ccccc1OCCN1CCn2c(nnc2C2CC2)C1 | -2.907
Cc1cnn(CC2CCCN2C(=O)c2csc(-c3nnc[nH]3)n2)c1 (stereo not drawn) | 136
COc1ccc(C(=O)NC2CC2)c(OC2CCN(C3CCC3)CC2)c1 | 0.9223

SMILES | Percent Effect [%]
Cc1nc(C)n(CC2CCCN(CC3CCCCC3)C2)n1 (stereo not drawn) | 104.8
COc1cccc(CN2CCC3(COCc4cnc(N(C)C)nc43)C2)c1.O=C(O)C(F)(F)F (stereo not drawn) | -4.622
CN(C)S(=O)(=O)N1CC[C@]2(C[C@H](OCc3ccncc3)CO2)C1.O=C(O)C(F)(F)F | 20.75
Cc1nnn2c1COC(CNCc1ccncc1)C2 (stereo not drawn) | -6.146
CNc1cc(C)nc(NCc2cc(C)cc3c(C)c(C)[nH]c23)n1 | 13.77
CCCc1n[nH]c(=O)n1Cc1ccccc1F | -4.193
Cc1ccnn1CC(=O)N1CCCN(C2Cc3ccccc3C2)CC1 | -5.068
Cc1ccc(CN2CCOCC3(CCN(Cc4cccs4)C3)C2)o1.O=C(O)C(F)(F)F.O=C(O)C(F)(F)F (stereo not drawn) | 110.5
Cc1cc(C)n(Cc2cccc(C(=O)N(CCC#N)CCC#N)c2)n1 | -7.761
Cc1cc2cc(C(=O)N[C@@H]3CC[C@@H](N4CCOCC4)[C@@H]3O)ccc2o1 | -19.97
CNC(=O)CN1CCC(OCc2ccc(Cl)c(Cl)c2)CC1 | 83.56
CCC1(CO)CCCN(C(=O)c2cc(COc3cccc(F)c3)[nH]n2)C1 (stereo not drawn) | 87.47
OCCN(Cc1nc(-c2ccc3c(c2)OCO3)no1)Cc1cccs1 | 121.2
Fc1cnc(N2CCO[C@H]3[C@H](OCC4CCOCC4)CC[C@@H]32)nc1.O=C(O)C(F)(F)F | 113.1
Cc1noc([C@]23COC[C@H]2CN(S(=O)(=O)C2CC2)C3)n1 | 7.077
COc1ccc(C(=O)N2C[C@@H](C(=O)O)[C@H](c3ccccc3C)C2)c(O)c1 | -2.704
Cc1ncsc1CNC(=O)NCC1(c2ccc3c(c2)OCO3)CC1 | 120.8
CC(C)N1CCOCC2(CCCN(C(=O)c3cncn3C)C2)C1.O=C(O)C(F)(F)F (stereo not drawn) | -5.769
COc1ccc(CC(=O)NC(CC(=O)O)c2ccc(F)cc2)cc1OC (stereo not drawn) | 11.02
CC(c1nc(C2CC2)no1)N1CCN(CCc2ccncc2)CC1 (stereo not drawn) | -3.98
CC(OCC1CC1)C(=O)Nc1ccn(Cc2ccccc2)n1 (stereo not drawn) | -8.999
CN1CCCN(C(=O)NCCOc2ccc3c(c2)OCO3)CC1 | 115.1

SMILES | Percent Effect [%]
COCCN1CCCn2c(nc(CNS(C)(=O)=O)cc2=O)C1.O=C(O)C(F)(F)F | 96.89
CCN(C)C(=O)c1ccc(N(C)Cc2cc(-c3cccnc3)no2)nc1 | 3.484
O=C(NCc1ccc(Br)cc1)NCC1CCOC1 (stereo not drawn) | -13.61
O=C(c1cc(COc2ccc3c(c2)OCO3)[nH]n1)N1CCCCO1 | 18.38
Cc1cc(C(=O)N2C[C@H]3CC[C@@H]2CN(C(=O)c2ccncc2)C3)cs1 | -9.465
Cc1ncc2c(n1)CN(CC(=O)Nc1nccs1)CC2 | 121.1
c1ccc(-c2nc(CNC3CCCN(c4cccnn4)C3)no2)cc1 (stereo not drawn) | -14.96
CC1CCN(c2ccc3c(-c4ncc(C(=O)O)s4)noc3c2)CC1 | -16.58
CC(C)(C)C(=O)NCCC(=O)NCCc1ccn(-c2ccccc2)n1 | 101.3
Cc1ccc(S(=O)(=O)Cc2noc([C@@H]3C[C@@H](O)CN3C)n2)cc1 | -3.09
Cc1ccc(CSc2ncc(Br)c(C(=O)O)n2)cc1 | 104.9
Cc1ccccc1-c1csc2c(=O)[nH]c(N3CCCC(C(=O)O)C3)nc12 (stereo not drawn) | 12.14
CCc1nc(CN(C)C(=O)C2CC(=O)N(c3cccc(O)c3)C2)no1 (stereo not drawn) | 15.35
c1ccc(-n2ccnc2)c(CNCC2CNc3ccnn3C2)c1 (stereo not drawn) | -6.615
N#CCC(=O)NCc1nnc2n1CCN(Cc1nccs1)C2 | -14.07
COCC(NC(=O)c1cn2ccsc2n1)c1ccnn1C (stereo not drawn) | 103.8
O=C1NCCN(Cc2ccoc2)C1CC(=O)N1CCc2sccc2C1 (stereo not drawn) | -12.03
O=C(c1ccc[nH]1)N1CCc2ncc(Cn3cccn3)n2CC1 | 112.6
COc1ccc2c(c1)CCCN2C(=O)NC1CCCCNC1=O (stereo not drawn) | -4.83
CO[C@H]1CN(C(=O)c2cccc(C)n2)CC[C@@]12CCCO2 | 114.9
CCc1nc(CCNc2ncccc2S(N)(=O)=O)sc1C | -14.32
CC(C)c1nnc2n1CCN(Cc1csc(-c3cnn(C)c3)n1)C2 | -7.082

SMILES | Percent Effect [%]
CC(C)Cn1[nH]cc/c1=N\C(=O)CN1CCOC(Cn2cccn2)C1 (stereo not drawn) | 19.87
Cc1cccc(N2CCC3(CCN(Cc4ccccn4)CC3)CC2)n1.O=C(O)C(F)(F)F.O=C(O)C(F)(F)F | 8.022
COc1cc2cc3c(nc2cc1OC)OCCN(Cc1cccs1)C3 | 120.6
Cc1ccc(C(=O)CCC(=O)N2CCC(c3nncn3C)CC2)cc1 | -0.3599
CN1C[C@@H]2CC[C@H](C1)N(Cc1ccccc1OCCN1CCOCC1)C2 | -8.693
CCc1ccc(CN2CCN(C)C3(CCC(=O)N(CC4CC4)CC3)C2)o1 (stereo not drawn) | 1.557
CCc1c(C)nn(CCNC(=O)c2cc(C3CC3)n[nH]2)c1C | 1.187
O=C(c1ccc(-n2cccn2)nc1)N1CCCN(c2cccnn2)CC1 | 2.596
CCc1nccn1CC(=O)N1C[C@H]2CC[C@@H]1CN(c1ncccn1)C2 | 11.21
Cc1ccc(CNC(=O)c2nc3c(o2)CN(C(=O)c2cccnc2)C3)o1.O=C(O)C(F)(F)F | -4.272
CN(C)C(=O)N1CCN(Cc2noc(Cc3ccccc3)n2)CC1 | -7.499
Cc1noc(C2(C)CCN(C(=O)C(C)C)CC2)n1 | 126.4
COCC(=O)N1CCN(c2ncnc3cccc(F)c23)CC1 | 0.7263
Cn1cccc1C(=O)N1C[C@@H]2CCCO[C@@H]2[C@H](N2CCOCC2)C1 | 10.78
Cc1cc(CN2CCN(CC(O)C(C)(C)C)CC2)no1 (stereo not drawn) | -2.656
O=C(Nc1cc(C(F)(F)F)c[nH]c1=O)N1CCSCC1 | 108.7
COCC1Cn2nnc(-c3cnn(C)c3)c2CN1Cc1ccc(C)o1 (stereo not drawn) | 87.7
CCn1nc(C(C)C)cc1C(=O)N1CCOc2ccc(OC)cc21 | 10.42
O=C(NCCCn1ccnc1)c1cccnc1OCC(F)(F)F | 88.67
FC(F)(F)c1cc(C2CCNCC2)nc(-c2ccsc2)n1 | 147.1

From ChEMBL document CHEMBL3988442, “University of Dundee, Small-Polar-MMV Screening Library” (2021)
